The values that follow come from PubChem BioAssay.

A number with no mark means an inactive call. How the calls were made is not given here.

For the assay, the target named is Pantothenate synthetase (Mycobacterium tuberculosis (strain ATCC 25618 / H37Rv)) (UniProt P9WIL5). The assay can be described thus: Recombinant Mtb pantothenate synthetase (PanC) inhibitors, coupled enzyme, confirmatory (AID 375).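 Further: 0% = full reaction with vehicle and 100% = no enzyme background.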 Particulars: coupled enzyme assay; at 10 µM, active compounds read high.
Pantothenate synthetase (Mycobacterium tuberculosis (strain ATCC 25618 / H37Rv)), sequence (P9WIL5 whole entry, looked up): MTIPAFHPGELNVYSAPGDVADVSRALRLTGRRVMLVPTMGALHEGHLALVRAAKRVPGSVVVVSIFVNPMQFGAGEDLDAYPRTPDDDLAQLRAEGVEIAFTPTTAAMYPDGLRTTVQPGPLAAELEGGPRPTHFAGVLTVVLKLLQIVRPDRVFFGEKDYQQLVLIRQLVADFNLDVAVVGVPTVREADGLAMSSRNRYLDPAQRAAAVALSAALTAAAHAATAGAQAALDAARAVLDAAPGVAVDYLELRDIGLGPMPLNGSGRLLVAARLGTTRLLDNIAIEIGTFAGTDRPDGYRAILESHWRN
For `COc1ccc(OC)c(-c2nnc(SCC(=O)NC3CCCCC3)o2)c1`, the inhibition is 0%.

For `O=C(Nc1ccc2snnc2c1)N1CCN(c2ccccc2)CC1`, the inhibition is 0%.

Consider `Cn1c(C(=O)N2CCN(C(=O)c3ccco3)CC2)cc2c(=O)n3ccccc3nc21`, for which the inhibition was 9%.

Regarding `Cc1c(C(=O)O)c(-c2ccccc2)nn1-c1ccccc1`, the inhibition was 2%.

As to `Cc1nnc2c3ccccc3c(-c3ccccc3)nn12`, the inhibition was 0%.

Take `CCCN1CCN(C(=O)Cn2c(=O)oc3cc(S(=O)(=O)NCc4ccccc4)ccc32)CC1`: the inhibition was 3%.

On to `O=C(CN1CCCCCC1)OCCN=C1NS(=O)(=O)c2ccccc21`, for which the inhibition is 0%.

Take `CC1=C(C(=O)OC2CCCCCC2)C(c2ccc(C)o2)C2=C(CCCC2=O)N1` (stereo unspecified): the inhibition is 0%.

In the case of `CCOC(=O)c1c(C(F)(F)C(F)(F)C(F)(F)C(F)(F)F)n[nH]c1C`, the inhibition was 8%.

For the compound `COc1ccc(Cc2nn3c(-c4cc(OC)c(OC)c(OC)c4)nnc3s2)cc1`, the inhibition was 0%.

For `CCOC(=O)N1CCN(c2cc3[nH]c(=S)[nH]c3cc2F)CC1`, the inhibition is 2%.

As to `COc1cccc(N2CCN(C(=O)C3C4C=CC5(CN(Cc6ccccc6Cl)C(=O)C35)O4)CC2)c1` (stereo unspecified), the inhibition was 0%.

As for `O=S1(=O)CCC(NS(=O)(=O)/C=C/c2ccccc2)C1` (stereo unspecified), the inhibition is 8%.

Regarding `CCOc1ccc(-c2c(C#N)c(N)nc3c2c(=O)n(C)c(=O)n3C)cc1OC`, the inhibition was 6%.

Turning to `CCOC(=O)C1CCCN(Cc2nc(N)nc(Nc3ccc(C)cc3)n2)C1` (stereo unspecified), the inhibition is 0%.

As to `COC(=O)C1=C(N)OC2=C(C(=O)CCC2)C1c1cccs1` (stereo unspecified), the inhibition was 0%.
